Hits are enriched below; roughly 3.6% of the tested compounds scored in any of these assays.
FBPA Giardia inh = blocks Giardia fructose-bisphosphate aldolase activity; A8B2U2; purified Giardia FBPA; Potency, µM (doses to about 59.6 µM), for the others: at the highest dose activity, negative = inhibition, usual class: inhibitors; 290,000 compounds, 0.71% hits; note: nearly all actives have a fitted effect of over 55% in size
Target sequence (A8B2U2 whole entry, looked up): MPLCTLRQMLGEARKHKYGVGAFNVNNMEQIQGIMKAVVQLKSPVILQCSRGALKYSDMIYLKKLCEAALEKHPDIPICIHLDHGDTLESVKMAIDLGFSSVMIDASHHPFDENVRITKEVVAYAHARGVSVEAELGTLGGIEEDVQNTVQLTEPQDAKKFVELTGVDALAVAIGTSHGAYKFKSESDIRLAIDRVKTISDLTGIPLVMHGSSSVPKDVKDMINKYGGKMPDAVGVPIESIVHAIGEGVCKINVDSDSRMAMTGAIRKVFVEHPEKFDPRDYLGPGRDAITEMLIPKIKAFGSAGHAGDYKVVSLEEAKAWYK
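40 nM FBPA preincubated 10 min at RT with compound (up to 57.5 uM final), then substrate plus GAPDH/TPI/NAD/arsenate coupling and diaphorase/resazurin added. Fluorescence read after 20 min at RT, 525/598 nm.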
Sm TGR block = blocks Schistosoma mansoni thioredoxin glutathione reductase; Q962Y6; purified TGR, DTNB reduction, TNB absorbance 405 nm; Potency, µM (top dose mostly 114 µM), without a hit: top-dose activity change, negative = inhibition, most hits filed as inhibitors; 360,000 compounds, 3% hits; AID 485364; note: nearly all actives have a fitted effect of over 60% in size
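TGR 20 nM + NADPH 100 uM (dispensed conc.), cpd preinc 15 min RT; start with NADPH (500 uM addition) then DTNB (15 mM addition). Kinetic TNB absorbance, 405 nm filter. Four-parameter Hill fit across titration.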
AmpC no deterg = inhibitors of E. coli AmpC beta-lactamase without detergent; P00811; AmpC nitrocefin hydrolysis, absorbance 480 nm, 0.0001% Triton; Potency, µM (series often up to 57.1 µM), without a hit: at the highest dose activity change, negative = inhibition, hits mostly inhibitors; 330,000 compounds, 0.52% hits; AID 485341;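 note: plate controls were no compound for no effect and no enzyme for full effect; nearly all actives have a fitted effect of over 20% in size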
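20 mM phosphate pH 7.0 + 0.01% (detergent screen) or 0.0001% Triton X-100; 5.3 nM AmpC reagent; cpd preinc 15 min RT; nitrocefin (800 uM stock) to start; A480 q20 s × 4 min; Activity was normalised to no-enzyme and no-compound control wells.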
AmpC detergent = inhibitors of E. coli AmpC beta-lactamase with detergent; P00811; AmpC hydrolysis of nitrocefin, absorbance 480 nm, 0.01% Triton; Potency, µM (doses to about 114 µM), for the others: at the highest dose activity change, negative = inhibition, hits mostly inhibitors; 370,000 compounds, 0.041% hits; AID 485294;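 note: 0% = no-compound wells and -100% = no-enzyme wells; nearly all actives have a fitted effect of over 25% in size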
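AmpC (5.3 nM in the dispensed reagent) in 20 mM phosphate pH 7.0 with 0.01% (detergent screen) or 0.0001% Triton X-100 was preincubated with compounds for 15 min at room temperature. Nitrocefin was then added from an 800 uM solution, and hydrolysis was followed at 480 nm.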
Starred values were filed as active, the others as inactive; ? = inconclusive; nt = no result given; [ ] = dose if it differs, or a comment. Calls come from the whole dose curve; as a rule, active = well fitted curve in the direction sought with a large enough effect; inconclusive = small, poorly fitted or top-dose-only effect, or another doubt; inactive = no such curve, though single readings can be large; an effect the other way counts as inactive or inconclusive. Unless noted, % is set by controls: 0 for no effect and ±100 for the full control effect; potency is the fitted concentration of half-maximal effect.

SMILES	FBPA Giardia inh	Sm TGR block	AmpC no deterg	AmpC detergent
CSc1cccc(CN2CCC(CO)(Cc3ccccc3)CC2)c1	4%	16%	52%	1%
O=C(c1ccco1)N(CCC(c1ccccc1)c1ccco1)Cc1ccco1 (stereo not given)	-5%	10µM*	-21%	-8%
COc1ccc(NS(=O)(=O)c2ccc(C(=O)N(C)Cc3ccc(C)o3)cc2)cc1	nt	nt	-8%	nt
CCCCn1c(=O)[nH]c2nc3cc(N)ccc3nc2c1=O	0.14µM*	-18%	-36%	-4%
CN(C)CCCNc1cc(-c2ccccc2)nc2cc(-c3cccc(F)c3)nn12	10%	100µM*	155%	-5%
Cc1ccc(CN(C)C(=O)c2cc(Br)c(Br)s2)o1	0%	50µM*	-29%	-8%
Cc1noc(C)c1-c1ccc2ncnc(NC3CCCc4ccccc43)c2c1 (stereo not given)	1%	nt	nt	nt
NC(=O)c1c(NC(=O)CN2C(=O)CCC2=O)sc2c1CCCCC2	-8%	3%	32µM*	-2%
CC(C)c1ccc(N2C(=O)NC(=O)/C(=C\c3cnc(-c4ccccc4)nc3)C2=O)cc1	0%	11µM*	-30%	5%
CC(=O)N1N=C(c2ccccc2)OC1c1ccc([N+](=O)[O-])s1 (stereo not given)	?	32µM*	-25%	-7%
O=C(Nc1ccc2oc(=O)ccc2c1)c1ccc(-c2ccc(Cl)cc2)o1	4%	-21%	-11%	-10%
CSc1ccc(/C=C(\C(=O)O)c2ccc(S(=O)(=O)N3CCCC3)s2)cc1	nt	-8%	-32%	-8%
O=C(Nc1ccccc1C(F)(F)F)C(O)(c1ccccc1)C1CCCCC1 (stereo not given)	nt	4µM*	-18%	-2%
C[C@](N)(COP(=O)(O)O)C(=O)O	-16%	nt	nt	nt
COc1cc(N=c2ssnc2Cl)c(OC)cc1Cl	?	?	-8%	3%
Cc1ccc(Cl)cc1NC(=O)C1CCCN(S(=O)(=O)c2cccc3cccnc23)C1 (stereo not given)	nt	-10%	nt	-9%
CCC(C)(C)n1nnnc1C(c1cc2cc(C)ccc2[nH]c1=O)N1CCCC1 (stereo not given)	-20%	20µM*	-28%	2%
Cc1c(Cl)cnc(NC(=O)COC(=O)/C=C/c2ccco2)c1Cl	nt	10µM*	-31%	?
CCOc1cc(CNCCSc2nnnn2-c2ccccc2)ccc1OC	nt	-28%	nt	12%
COc1ccc(/C=C/C(=O)Oc2ccc(C)c(C)c2)cc1OC	-3%	-2%	139%	-10%
O=C(CCN1CCCCC1)c1ccccc1	4%	0%	-5%	-7%
Fc1ccc(CNc2nc(-c3ccco3)cc(C(F)(F)F)n2)cc1	-2%	25µM*	-36%	-3%
COc1cccc(CC(NC(C)=O)C(=O)NC2CCN(C(=O)C3CC3)CC2)c1OC (stereo not given)	5%	nt	34%	-4%
O=c1oc2ccccc2c(N2CCCCC2)c1CN1CCCC1	2%	-14%	-14%	?
O=[N+]([O-])c1ccc(-c2csc(N/N=C/c3cccnc3)n2)cc1	-5%	-15%	-23%	0%
SMILES	FBPA Giardia inh	Sm TGR block	AmpC no deterg	AmpC detergent
CCC(=O)NC(=S)NNC(=O)c1ccc(OC)cc1	-7%	0%	-44%	56µM*
COc1ccc2[nH]c3c4c(ccc3c2c1)C(=O)C=CC4=O	?	0.71µM*	-35%	3%
Cc1ccccc1C(=O)Nc1nnc(-c2ccc(F)cc2)o1	18%	1%	-27%	?
Cc1sc2nc(CN3CCOCC3)[nH]c(=S)c2c1C	-11%	-10%	2%[11.4 µM]	-10%
Cc1ccccc1CSc1nnc(-c2ccco2)n1Cc1ccco1	-2%	?	2%	-4%
COc1ccccc1C(=O)n1nc(-c2ccco2)nc1SC	-18%	14µM*	-19%	3%
O=C(O)CC(NC(=O)C12CC3CC(CC(C3)C1)C2)c1ccc(Cl)cc1 (stereo not given)	5%	0%	-7%	-11%
Cc1ccc2[nH]c(CSc3nnc(C)s3)cc(=O)c2c1	nt	0%	nt	8%
CCOC(=O)C1CCCN(C(=O)c2ccc(CS(=O)(=O)Cc3ccccc3C)o2)C1 (stereo not given)	8%	28µM*	22%	1%
OCC1(CC2CCCCO2)CCN(C/C=C/c2ccccc2)CC1 (stereo not given)	-4%	1%	-2%	5%
O=C1C2CSCN2C(=O)CN1CCCN1CCN(C(c2ccccc2)c2ccccc2)CC1 (stereo not given)	5%	-7%	173%	-9%
O=C(/C=C/c1ccc([N+](=O)[O-])cc1)c1cccnc1	5%	16µM*	-17%	-3%
Cc1cccc(C)c1NC(=O)/C(=C/c1ccco1)c1ccccc1	-24%	32µM*	-24%	-1%
O=C(NC(=S)NC1CCCc2ccccc21)c1ccc(F)cc1 (stereo not given)	-11%	18µM*	-49%	-11%
Cc1[nH]c(=O)[nH]c(=O)c1S(=O)(=O)Nc1ccc(Br)cc1F	0%	18%	-11%	1%
Fc1ccc(Nc2nc3ccccc3c3nncn23)c(Cl)c1	nt	4%	nt	9%
COc1ccc(Br)cc1/C=N/N1C(=O)CSC1=S	-10%	-36%	28µM*	?
Cc1ccc(-c2nc(S(=O)(=O)c3ccc(C)cc3)c(N3CCCCC3)o2)cc1	nt	8.9µM*	nt	1%
Cc1ccc(S(=O)(=O)Cc2ccc(C(=O)N3CCCC3)o2)cc1	19%	45µM*	2%	8%
COc1ccc(NC(=O)CSc2nnc(-c3ccco3)c(-c3ccco3)n2)cc1OC	-10%	5.6µM*	-12%	-3%
CCS(=O)(=O)c1ncc(Cl)c(C(=O)Nc2ccccc2)n1	nt	7.9µM*	nt	-6%
COC(=O)C1=C(C)N(c2ccc(OC)c(OC)c2)C(=O)/C1=C\c1ccco1	-3%	16µM*	70%	-4%
O=C(NCc1ccco1)C(c1ccc(F)cc1)N(Cc1cccnc1)C(=O)Cn1nnc2ccccc21 (stereo not given)	-1%	?	-27%	?

Screening data from PubChem.
